# Test results published in PubChem BioAssay AID1159580 (chemical genetic matrix, 2015).
# Where “and” joins values, the source holds several entries; their conditions need not be identical. Identical values can stand only once. Hit rate of the full screen: of about 5,500 compounds, about 2,000 (36%) were called active. Roughly 18% stayed inconclusive and do not appear here. The list shows a part of the results. A number with no mark means an inactive call. Cut-off read from the data, not from the text of the source: active = normalized growth mostly below about 0.91 (no sharp cut-off); inconclusive = no clear call, values can overlap the other calls; inactive = mostly above about 0.92.
# Experiment: chemical genetic growth profiling, strain panel (AID 1159580);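 note: tested at 20 µM; growth read once vehicle control cultures reached saturation at 30 °C; 1 = growth at the plate median or of vehicle wells; lower values mean less growth of the strain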
# Settings: S. cerevisiae deletion strains, growth OD
structure (smiles),measurement,setting,value
CCC(C)C(=O)O[C@@H]1C[C@@]2(C)[C@H](c3ccoc3)OC(=O)CC23OC2(C)OC34[C@H](OC(=O)C(C)C)[C@@]3(O)[C@@H](OC(=O)C5(C)OC5C)[C@@]5(C)C[C@]3(O)[C@@](C)([C@H]5CC(=O)OC)C14O2 (stereo partly drawn),normalized growth,"locus YAL021C, strain ccr4, active compounds read low",1.03
same,normalized growth,"locus YAL026C, strain drs2, active compounds read low",0.981
same,normalized growth,"locus YAL030W, strain snc1, active compounds read low",0.996
same,normalized growth,"locus YBL061C, strain skt5, active compounds read low",1
same,normalized growth,"locus YBR009C, strain hhf1, active compounds read low",1.02
same,normalized growth,"locus YBR021W, strain FUR4, active compounds read low",1.07
same,normalized growth,"locus YBR023C, strain chs3, active compounds read low",1
same,normalized growth,"locus YBR171W, strain sec66, active compounds read low",0.988
same,normalized growth,"locus YBR229C, strain ROT2, active compounds read low",1.01
same,normalized growth,"locus YBR231C, strain swc5, active compounds read low",0.996
same,normalized growth,"locus YBR279W, strain paf1, active compounds read low",0.995
same,normalized growth,"locus YCL011C, strain gbp2, active compounds read low",1
same,normalized growth,"locus YCL016C, strain dcc1, active compounds read low",1.01
same,normalized growth,"locus YCL029C, strain bik1, active compounds read low",0.994
same,normalized growth,"locus YCL061C, strain MRC1, active compounds read low",1
same,normalized growth,"locus YCL069W, strain vba3, active compounds read low",0.995
same,normalized growth,"locus YCR088W, strain abp1, active compounds read low",0.999
same,normalized growth,"locus YDL005C, strain med2, active compounds read low",1.02
same,normalized growth,"locus YDL035C, strain GPR1, active compounds read low",0.974
same,normalized growth,"locus YDL040C, strain nat1, active compounds read low",0.996
same,normalized growth,"locus YDL074C, strain BRE1, active compounds read low",1.01
same,normalized growth,"locus YDL101C, strain DUN1, active compounds read low",1.03
same,normalized growth,"locus YDL185W, strain tfp1, active compounds read low",1.01
same,normalized growth,"locus YDL192W, strain arf1, active compounds read low",0.987
same,normalized growth,"locus YDR001C, strain nth1, active compounds read low",0.999
same,normalized growth,"locus YDR069C, strain doa4, active compounds read low",0.991
same,normalized growth,"locus YDR101C, strain arx1, active compounds read low",0.977
same,normalized growth,"locus YDR137W, strain rgp1, active compounds read low",0.651 (active)
same,normalized growth,"locus YDR150W, strain NUM1, active compounds read low",1
same,normalized growth,"locus YDR159W, strain sac3, active compounds read low",0.981
same,normalized growth,"locus YDR162C, strain NBP2, active compounds read low",0.993
same,normalized growth,"locus YDR195W, strain ref2",1.03
same,normalized growth,"locus YDR297W, strain sur2, active compounds read low",0.992
same,normalized growth,"locus YDR318W, strain mcm21, active compounds read low",1.01
same,normalized growth,"locus YDR334W, strain swr1, active compounds read low",1
same,normalized growth,"locus YDR335W, strain msn5, active compounds read low",0.997
same,normalized growth,"locus YDR388W, active compounds read low",1.01
same,normalized growth,"locus YDR392W, strain spt3, active compounds read low",0.998
same,normalized growth,"locus YDR502C, strain sam2, active compounds read low",1.03
same,normalized growth,"locus YEL003W, strain gim4, active compounds read low",1
same,normalized growth,"locus YEL037C, strain rad23, active compounds read low",1.01
same,normalized growth,"locus YEL061C, strain CIN8 (second series), active compounds read low",1
same,normalized growth,"locus YEL061C, strain CIN8, active compounds read low",1
same,normalized growth,"locus YER015W, strain faa2, active compounds read low",1.01
same,normalized growth,"locus YER016W, strain bim1, active compounds read low",1
same,normalized growth,"locus YER110C, active compounds read low",1.02
same,normalized growth,"locus YER111C, strain swi4, active compounds read low",0.99
same,normalized growth,"locus YER155C, strain BEM2 (second series), active compounds read low",1.02
same,normalized growth,"locus YER155C, strain BEM2, active compounds read low",1.01
same,normalized growth,"locus YER167W, strain BCK2, active compounds read low",0.995
same,normalized growth,"locus YFR010W, strain ubp6, active compounds read low",1.01
same,normalized growth,"locus YGL078C, strain dbp3, active compounds read low",1.03
same,normalized growth,"locus YGL086W, strain mad1, active compounds read low",1.02
same,normalized growth,"locus YGL167C, strain pmr1, active compounds read low",0.993
same,normalized growth,"locus YGL173C, strain kem1, active compounds read low",0.977
same,normalized growth,"locus YGL227W, strain vid30, active compounds read low",0.992
same,normalized growth,"locus YGL240W, strain doc1, active compounds read low",1
same,normalized growth,"locus YGL248W, strain PDE1, active compounds read low",1.03
same,normalized growth,"locus YGL253W, strain hxk2, active compounds read low",0.986
same,normalized growth,"locus YGR135W, strain pre9, active compounds read low",1.06
same,normalized growth,"locus YGR252W, strain gcn5, active compounds read low",1.15
same,normalized growth,"locus YHR013C, strain ard1, active compounds read low",1.01
same,normalized growth,"locus YHR027C, strain rpn1, active compounds read low",0.996
same,normalized growth,"locus YHR030C, strain SLT2, active compounds read low",1.05
same,normalized growth,"locus YHR079C, strain IRE1 (second series), active compounds read low",1
same,normalized growth,"locus YHR079C, strain IRE1, active compounds read low",1.04
same,normalized growth,"locus YHR094C, strain hxt1, active compounds read low",1.01
same,normalized growth,"locus YHR129C, strain ARP1, active compounds read low",1.02
same,normalized growth,"locus YHR142W, strain chs7, active compounds read low",0.994
same,normalized growth,"locus YHR200W, strain rpn10, active compounds read low",1.03
same,normalized growth,"locus YIL066C, strain RNR3, active compounds read low",0.982
same,normalized growth,"locus YIL073C, strain SPO22, active compounds read low",1
same,normalized growth,"locus YIL125W, strain kgd1, active compounds read low",1
same,normalized growth,"locus YIR030C, strain dcg1, active compounds read low",1
same,normalized growth,"locus YJL092W, strain hpr5, active compounds read low",1.01
same,normalized growth,"locus YJL095W, strain BCK1 (second series), active compounds read low",1.02
same,normalized growth,"locus YJL095W, strain BCK1, active compounds read low",1.06 and 1.02
same,normalized growth,"locus YJL115W, strain asf1, active compounds read low",1.01
same,normalized growth,"locus YJL129C, strain trk1, active compounds read low",0.98
same,normalized growth,"locus YJL134W, strain LCB3, active compounds read low",1
same,normalized growth,"locus YJL154C, strain vps35, active compounds read low",0.993
same,normalized growth,"locus YJL164C, strain tpk1, active compounds read low",0.996
same,normalized growth,"locus YJL166W, strain qcr8, active compounds read low",0.989
same,normalized growth,"locus YJL168C, strain set2, active compounds read low",1.01
same,normalized growth,"locus YJL187C, strain SWE1 (second series), active compounds read low",1.04
same,normalized growth,"locus YJL187C, strain SWE1, active compounds read low",1
same,normalized growth,"locus YJR066W, strain TOR1, active compounds read low",0.979
same,normalized growth,"locus YJR075W, strain HOC1, active compounds read low",1.02
same,normalized growth,"locus YKL009W, strain mrt4, active compounds read low",0.972
same,normalized growth,"locus YKL068W, active compounds read low",1
same,normalized growth,"locus YKL085W, strain MDH1 (second series), active compounds read low",1
same,normalized growth,"locus YKL085W, strain MDH1, active compounds read low",1
same,normalized growth,"locus YKL160W, strain elf1, active compounds read low",0.966
same,normalized growth,"locus YKL190W, strain CNB1, active compounds read low",0.999
same,normalized growth,"locus YKR001C, strain vps1, active compounds read low",0.996
same,normalized growth,"locus YKR026C, strain gcn3, active compounds read low",1
same,normalized growth,"locus YKR091W, strain srl3, active compounds read low",0.996
same,normalized growth,"locus YLL001W, strain dnm1, active compounds read low",1
same,normalized growth,"locus YLL026W, active compounds read low",1
same,normalized growth,"locus YLL041C, strain sdh2, active compounds read low",0.988
same,normalized growth,"locus YLR027C, strain aat2, active compounds read low",1.01
same,normalized growth,"locus YLR039C, strain RIC1, active compounds read low",0.774
same,normalized growth,"locus YLR058C, strain SHM2, active compounds read low",1.01
same,normalized growth,"locus YLR102C, strain apc9, active compounds read low",1.01
same,normalized growth,"locus YLR113W, strain HOG1, active compounds read low",1.01
same,normalized growth,"locus YLR221C, strain rsa3, active compounds read low",0.994
same,normalized growth,"locus YLR258W, strain gsy2, active compounds read low",0.983
same,normalized growth,"locus YLR262C, strain YPT6 (second series), active compounds read low",0.647 (active)
same,normalized growth,"locus YLR268W, strain sec22, active compounds read low",0.958
same,normalized growth,"locus YLR320W, strain mms22, active compounds read low",0.999
same,normalized growth,"locus YLR342W, strain FKS1, active compounds read low",1.01
same,normalized growth,"locus YLR357W, strain rsc2, active compounds read low",1.03
same,normalized growth,"locus YLR370C, strain arc18, active compounds read low",0.996
same,normalized growth,"locus YLR371W, strain rom2, active compounds read low",1.01
same,normalized growth,"locus YLR384C, strain iki3, active compounds read low",1.01
same,normalized growth,"locus YLR418C, strain cdc73, active compounds read low",1.04
same,normalized growth,"locus YML016C, strain PPZ1, active compounds read low",1.01
same,normalized growth,"locus YML032C, strain rad52, active compounds read low",0.98
same,normalized growth,"locus YML120C, strain ndi1, active compounds read low",1.01
same,normalized growth,"locus YML124C, strain tub3, active compounds read low",0.998
same,normalized growth,"locus YMR058W, strain fet3, active compounds read low",1.01
same,normalized growth,"locus YMR078C, strain ctf18, active compounds read low",0.999
same,normalized growth,"locus YMR125W, strain sto1, active compounds read low",1.01
same,normalized growth,"locus YMR129W, active compounds read low",0.99
same,normalized growth,"locus YMR205C, strain PFK2, active compounds read low",0.975
same,normalized growth,"locus YMR223W, strain ubp8, active compounds read low",1.01
same,normalized growth,"locus YMR231W, strain pep5, active compounds read low",0.992
same,normalized growth,"locus YMR307W, strain GAS1, active compounds read low",1.01
same,normalized growth,"locus YNL067W, strain RPL9B, active compounds read low",1.05
same,normalized growth,"locus YNL071W, strain lat1, active compounds read low",1.02
same,normalized growth,"locus YNL128W, strain TEP1, active compounds read low",0.99
same,normalized growth,"locus YNL153C, strain GIM3, active compounds read low",1.07
same,normalized growth,"locus YNL183C, strain NPR1, active compounds read low",0.988
same,normalized growth,"locus YNL209W, strain ssb2, active compounds read low",1.02
same,normalized growth,"locus YNL233W, strain BNI4, active compounds read low",1.04
same,normalized growth,"locus YNL248C, strain rpa49, active compounds read low",1.03
same,normalized growth,"locus YNL250W, strain rad50, active compounds read low",1.05
same,normalized growth,"locus YNL271C, strain bni1, active compounds read low",1.01
same,normalized growth,"locus YNL298W, strain CLA4, active compounds read low",1.02
same,normalized growth,"locus YNL307C, strain MCK1, active compounds read low",1.01
same,normalized growth,"locus YNL322C, strain KRE1 (second series), active compounds read low",1
same,normalized growth,"locus YNL322C, strain KRE1, active compounds read low",1
same,normalized growth,"locus YNR049C, strain mso1, active compounds read low",1.01
same,normalized growth,"locus YNR052C, strain pop2, active compounds read low",1.03
same,normalized growth,"locus YOL012C, strain htz1",0.642
same,normalized growth,"locus YOL147C, strain pex11, active compounds read low",0.999
same,normalized growth,"locus YOR001W, strain rrp6, active compounds read low",1
same,normalized growth,"locus YOR061W, strain CKA2, active compounds read low",0.987
same,normalized growth,"locus YOR069W, strain VPS5, active compounds read low",1
same,normalized growth,"locus YOR070C, strain gyp1, active compounds read low",1.02
same,normalized growth,"locus YOR080W, strain dia2, active compounds read low",1.01
same,normalized growth,"locus YOR083W, strain WHI5, active compounds read low",1.01
same,normalized growth,"locus YOR106W, strain vam3, active compounds read low",0.998
same,normalized growth,"locus YOR136W, strain idh2, active compounds read low",1.01
same,normalized growth,"locus YOR144C, strain elg1, active compounds read low",0.998
same,normalized growth,"locus YOR184W, strain ser1, active compounds read low",0.971
same,normalized growth,"locus YOR231W, strain MKK1, active compounds read low",0.991
same,normalized growth,"locus YOR265W, strain rbl2, active compounds read low",0.984
same,normalized growth,"locus YOR270C, strain vph1, active compounds read low",0.777 (active)
same,normalized growth,"locus YOR290C, strain snf2, active compounds read low",1
same,normalized growth,"locus YOR316C, strain cot1, active compounds read low",0.999
same,normalized growth,"locus YPL051W, strain arl3, active compounds read low",0.983
same,normalized growth,"locus YPL055C, strain LGE1, active compounds read low",0.979
same,normalized growth,"locus YPL078C, strain atp4, active compounds read low",0.992
same,normalized growth,"locus YPL106C, strain sse1, active compounds read low",1.06
same,normalized growth,"locus YPL240C, strain hsp82, active compounds read low",1
same,normalized growth,"locus YPL241C, strain CIN2, active compounds read low",0.983
same,normalized growth,"locus YPL256C, strain CLN2, active compounds read low",1.04
same,normalized growth,"locus YPR119W, strain clb2, active compounds read low",1.01
same,normalized growth,"locus YPR141C, strain kar3, active compounds read low",1.01
same,normalized growth,"locus YPR163C, strain tif3, active compounds read low",1.01
same,normalized growth,"locus YPR167C, strain met16, active compounds read low",1.01
same,normalized growth,"strain wtn01, active compounds read low",0.982
